HTR5A inv ag – counter-screen for OPRM1-OPRD1 inverse agonists: human HTR5A inverse agonism; P47898; HTR5A cell line, luminescence; inhibition, % at 9.3 µM; actives 0.083% (n = 340,000); AID 504634; in the data active means inhibition mostly above about 23%, no sharp cut-off; inactive means mostly below about 18%
OPRM1-OPRD1 inv – inverse agonists of human mu-delta opioid receptor heterodimerization | cell-based MOR-DOR heterodimer luminescence, inverse agonism | P35372+P41143 | inhibition, % at 9.3 µM | actives 0.21% (n = 340,000); in the data active means inhibition above about 22%, passing the limit was not always enough
Target sequence (P35372 whole entry, looked up): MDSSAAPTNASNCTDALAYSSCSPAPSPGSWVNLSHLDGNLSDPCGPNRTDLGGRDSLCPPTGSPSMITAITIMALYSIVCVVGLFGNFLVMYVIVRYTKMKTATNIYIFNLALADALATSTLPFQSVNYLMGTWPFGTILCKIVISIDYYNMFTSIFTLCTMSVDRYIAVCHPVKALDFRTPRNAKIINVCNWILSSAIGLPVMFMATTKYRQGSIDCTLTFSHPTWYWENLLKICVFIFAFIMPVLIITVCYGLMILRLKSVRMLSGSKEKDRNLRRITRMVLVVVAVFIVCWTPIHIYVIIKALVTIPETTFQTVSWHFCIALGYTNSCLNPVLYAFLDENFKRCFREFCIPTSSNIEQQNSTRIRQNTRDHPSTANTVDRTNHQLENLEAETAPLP
Target sequence (P41143 whole entry, looked up): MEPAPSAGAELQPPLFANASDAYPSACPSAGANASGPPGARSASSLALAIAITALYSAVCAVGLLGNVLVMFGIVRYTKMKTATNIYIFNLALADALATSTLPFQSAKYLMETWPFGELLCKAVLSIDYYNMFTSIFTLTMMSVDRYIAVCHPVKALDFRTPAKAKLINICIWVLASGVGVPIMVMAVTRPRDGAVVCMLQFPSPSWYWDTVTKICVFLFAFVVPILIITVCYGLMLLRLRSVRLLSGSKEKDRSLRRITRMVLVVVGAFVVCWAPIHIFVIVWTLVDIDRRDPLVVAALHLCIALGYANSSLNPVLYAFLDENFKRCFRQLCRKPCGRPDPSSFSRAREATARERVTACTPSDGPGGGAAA
HTR5A ag – activates human HTR5A in OPRM1-OPRD1 agonist counter-screen | actives 0.61% (n = 340,000) | activation, % at 9.3 µM | HTR5A agonist assay, luminescence, cell-based | P47898; in the data active means activation mostly above about 9.5%, no sharp cut-off; inactive means mostly below about 7.6%
OPRM1-OPRD1 ag – agonists of human mu-delta opioid receptor heterodimerization. P35372+P41143. activation, % at 9.3 µM. actives 0.3% (n = 340,000). cells, OPRM1-OPRD1 heterodimerization, luminescence. AID 504326; in the data active means activation above about 18%
A1 inh – inhibitors of the anti-apoptotic protein A1, read as caspase activation. MEF A1-2A-BIM cells, Caspase-Glo 3/7 luminescence, 3 h; percent of clofoctol response, vehicle zero. caspase activation, % (test concentration not listed). actives 0.066% (n = 330,000). AID 2462;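 active means over half of replicate activation scores above 10%, or exactly half above 10 with the replicate mean above 10; inconclusive means replicate mean below 10 yet half the replicates above 10; inactive means over half of replicates below 10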
Of the large screens only hits and unclear results are named; the others gave an inactive call. Hits are enriched below; roughly 1.1% of the tested compounds scored in any of these assays.

CCN1/C(=C\C=C\C2=[N+](CC)c3ccccc3C2(C)C)C(C)(C)c2ccccc21	HTR5A inv ag 38.2
Cc1ccc(C(=O)Nc2ccc(Cl)cc2C(=O)c2ccccc2)cc1	HTR5A ag 10.8
O=C(Nc1ccccc1)c1c(O)[nH]c(=S)[nH]c1=O	none
COc1cccc(NP2(=O)OCC(C)([N+](=O)[O-])CO2)c1 (configuration not stated)	none (no result: A1 inh)
CSc1nc(N2CCN(C)CC2)c2ccccc2n1	none
COc1ccc(CN2C(=O)NC(=O)/C(=C/c3ccc([N+](=O)[O-])s3)C2=O)cc1	none
CCOc1cccc(CNCCc2c(C)[nH]c3ccc(OC(F)(F)F)cc23)c1O	HTR5A ag 15.9, OPRM1-OPRD1 ag 20.0
N#Cc1cc2c(nc1SCC(=O)Nc1ccc(Cl)cc1)C1CCN2CC1	HTR5A ag 12.0
CCCC1=C(C(=O)OCC)C2(C(=O)Nc3ccc(C)cc32)C(C#N)=C(N)O1 (configuration not stated)	none
CC(=O)c1cn(CC(=O)NCCc2c[nH]c3ccccc23)c2ccccc12	none
CC(=O)O[C@H]1CC[C@@]2(C)[C@H](C1)C(=O)C[C@H]1[C@@H]3CC[C@@H]4[C@@H](CN5C[C@@H](C)CC[C@H]5[C@@]4(C)O)[C@@H]3C[C@@H]12	none
COC(=O)C1=C(c2c(C)noc2C)C[C@@H]2CC[C@H]1N2C(=O)NCCNC(C)=O	none
c1coc(CNCCc2c[nH]c3ccccc23)c1	HTR5A ag 13.4
COc1ccc(C(=O)N/N=C/C23CC[C@@H](O)CC2(O)CC[C@@H]2[C@@H]3CCC3(C)C(C4=CC(=O)OC4)CCC23O)cc1 (some centres not stated)	HTR5A ag 30.1, OPRM1-OPRD1 ag 33.5
O=c1c2ccccc2nc(/C=C/c2ccc(O)cc2)n1-c1cccc(O)c1	HTR5A ag 9.8
C[C@@H]1O[C@@H](O[C@@H]2C=C3CC[C@@H]4C(CC[C@]5(C)[C@@H](c6ccc(=O)oc6)CC[C@]45O)[C@@]3(C)CC2)[C@H](O)[C@H](O)[C@H]1O (some centres not stated)	HTR5A ag 22.1, OPRM1-OPRD1 ag 67.9
CCOC(=O)CC1=C(C(=O)OCC)C2(C(=O)Nc3ccccc32)C(C#N)=C(N)O1 (configuration not stated)	A1 inh 6.5
C[CH2][Hg][S]c1ccccc1C(=O)O	none
CC12CC[C@H]3[C@@H](CCC4(O)C[C@H](O)CCC34/C=N/NC(=O)c3ccc(O)cc3)C1(O)CCC2C1=CC(=O)OC1 (some centres not stated)	none
Cc1ccc(OCC(=O)Nc2ccc(Cl)cc2C(=O)c2ccccc2)cc1	none
CC(=O)OC1CC(OC2C(O)CC(OC3C(O)CC(OC4CCC5(C)C(CCC6C5CCC5(C)C(C7=CC(=O)OC7)CCC65O)C4)OC3C)OC2C)OC(C)C1OC1OC(CO)C(O)C(O)C1O (configuration not stated)	HTR5A ag 37.5, OPRM1-OPRD1 ag 67.9 (no result: A1 inh)
COc1cccc(C2CCN(CC(=O)Nc3cc(Cl)ccc3OC)CC2O)c1 (configuration not stated)	none
CN1C(=O)NC(=O)C2(CCCC2)C1=O	none (no result: A1 inh)
CC12CC(O)C3C(CCC4=CC(=O)CCC43C)C1CCC2=O (configuration not stated)	none (no result: A1 inh)
CC(=O)OC(C)(C)/C=C/C(=O)C(C)(O)C1[C@H](O)C[C@@]2(C)C3CC=C4C(CC[C@@H](O)C4(C)C)[C@]3(CO)C(=O)C[C@]12C (some centres not stated)	A1 inh 11.1
Cc1cccc(CCNCc2cc3ccc(C)cc3[nH]c2=O)c1	HTR5A ag 11.8
COC1=CC2C3Cc4ccc(OC)c(O)c4C2(CCN3C)CC1=O (configuration not stated)	none
C/C1=C\[C@@H](C)C/C=C/[C@H]2[C@@H]3O[C@]3(C)[C@@H](C)[C@H]3[C@H](Cc4c[nH]c5ccccc45)NC(=O)[C@]32C(=O)/C=C/C(=O)[C@@H]1O	A1 inh 10.6
CN(C)c1ccc(C(=O)N/N=C/C23CC[C@@H](O)CC2(O)CC[C@@H]2[C@@H]3CCC3(C)C(C4=CC(=O)OC4)CCC23O)cc1 (some centres not stated)	HTR5A ag 34.5, OPRM1-OPRD1 ag 59.1
N#CC(=C(O)c1ccc(S(=O)(=O)N(CCCl)CCCl)cc1)c1nc2ccccc2[nH]1	none (no result: A1 inh)
Fc1ccc(CNCCc2c[nH]c3ccccc23)cc1	none
COC(=O)C12OCC34C(CC5C(C)=C(O)C(=O)CC5(C)C3C(O)C1O)OC(=O)C(OC(=O)/C=C(\C)C(C)C)C24 (configuration not stated)	none (no result: A1 inh)
COC1CC(OC2CCC3(C)C(CCC4C3CCC3(C)C(C5=CC(=O)OC5)C(OC(C)=O)CC43O)C2)OC(C)C1OC1OC(COC2OC(CO)C(O)C(O)C2O)C(O)C(O)C1O (configuration not stated)	none (no result: HTR5A inv ag, OPRM1-OPRD1 inv, HTR5A ag, OPRM1-OPRD1 ag)
CC(C)c1ccc(-n2c(O)c(C=NCCN3CCNCC3)c(=O)[nH]c2=S)cc1	HTR5A ag 10.0, A1 inh inconclusive
C[C@@H]1O[C@@H](O[C@H]2C[C@@H](O)[C@]3(CO)[C@H]4[C@H](O)C[C@]5(C)[C@@H](C6COC(=O)C6)CC[C@]5(O)[C@@H]4CC[C@]3(O)C2)[C@H](O)[C@H](O)[C@H]1O (some centres not stated)	OPRM1-OPRD1 ag 73.0
O=c1c2ccccc2nc(/C=C/c2ccc(O)cc2)n1-c1ccc(O)cc1	none
Cc1[nH]c2ccc(OC(F)(F)F)cc2c1CCNCc1cccc([N+](=O)[O-])c1	none
O=C(O)C(Cc1cnc[nH]1)NS(=O)(=O)c1ccc(Br)cc1 (configuration not stated)	none
NCCc1c[nH]c2ccccc12	HTR5A ag 49.7
C#CC1(O)CCC2C3CCC4=CC(=O)CCC4=C3C=CC21C (configuration not stated)	HTR5A ag 10.9 (no result: A1 inh)
COc1ccc(-n2c(/C=C/c3ccc(O)cc3)nc3ccccc3c2=O)cc1	HTR5A ag 10.0
CC(=O)OC(C)(C)/C=C/C(=O)[C@](C)(O)[C@H]1[C@H](O)C[C@@]2(C)[C@@H]3CC=C4[C@H](C[C@H](O)C(=O)C4(C)C)[C@]3(C)C(=O)C[C@]12C	none (no result: A1 inh)
S=c1[nH]c2ccccc2[nH]1	HTR5A ag 10.4
Cc1cc(N2CCN(C)CC2)nc2ccccc12	HTR5A ag 9.1
Cc1cc(C)cc(N2C(=O)NC(=O)/C(=C\c3cccn3-c3ccc(Cl)cc3)C2=O)c1	HTR5A ag 14.1
